USP2a block: qHTS Assay for Inhibitors of Ubiquitin-specific Protease USP2a Using CHOP2 as the Reporter; Potency, µM (series often up to 38.3 µM), inactives show top-dose activity change, negative = inhibition, hits mostly inhibitors; actives 0.01% (n = 330,000); USP2 core, Ub-CHOP2 coupled fluorogenic reporter, 485/531;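 further: potency means the concentration at half of the fitted maximal effect; plate controls were DMSO wells for no effect and full inhibition by NEM control for full effect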
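USP2 core (10nM final) preincubated 30min RT with compound in 20mM Tris-HCl pH 8.0, 2mM CaCl2, 2mM beta-mercaptoethanol, 0.05% CHAPS; 25nM Ub-CHOP2 plus 25nM reporter substrate added, fluorescence (Ex485/Em531) read after 60min.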
Six1-Eya2 inh: qHTS Assay for Inhibitors of the Six1/Eya2 Interaction; actives 0.56% (n = 360,000); activity change, % (concentration not given with the values); Homeobox protein SIX1 (Homo sapiens) + Protein phosphatase EYA2 (Homo sapiens), …; AlphaScreen GST-Six1/His-Eya2 binding, biochemical; active compounds read low; in the data active means activity change below about -65%; inconclusive means mostly about -30% to -63%
Target sequence (O00167 whole entry, looked up): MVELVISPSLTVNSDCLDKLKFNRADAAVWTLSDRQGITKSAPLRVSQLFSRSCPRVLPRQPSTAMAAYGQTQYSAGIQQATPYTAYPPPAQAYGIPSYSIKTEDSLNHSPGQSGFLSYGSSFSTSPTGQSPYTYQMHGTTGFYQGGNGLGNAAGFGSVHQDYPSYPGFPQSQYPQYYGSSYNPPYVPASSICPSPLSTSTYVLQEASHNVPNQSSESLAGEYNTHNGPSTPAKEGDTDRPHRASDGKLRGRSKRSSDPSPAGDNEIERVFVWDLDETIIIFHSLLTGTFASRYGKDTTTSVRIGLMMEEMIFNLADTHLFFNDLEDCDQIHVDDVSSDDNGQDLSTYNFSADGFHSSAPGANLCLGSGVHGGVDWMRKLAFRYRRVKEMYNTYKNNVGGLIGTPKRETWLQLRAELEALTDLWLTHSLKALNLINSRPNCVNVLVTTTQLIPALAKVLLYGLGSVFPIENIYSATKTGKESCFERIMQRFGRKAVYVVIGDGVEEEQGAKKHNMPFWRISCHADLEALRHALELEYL
Target sequence (Q15475 whole entry, looked up): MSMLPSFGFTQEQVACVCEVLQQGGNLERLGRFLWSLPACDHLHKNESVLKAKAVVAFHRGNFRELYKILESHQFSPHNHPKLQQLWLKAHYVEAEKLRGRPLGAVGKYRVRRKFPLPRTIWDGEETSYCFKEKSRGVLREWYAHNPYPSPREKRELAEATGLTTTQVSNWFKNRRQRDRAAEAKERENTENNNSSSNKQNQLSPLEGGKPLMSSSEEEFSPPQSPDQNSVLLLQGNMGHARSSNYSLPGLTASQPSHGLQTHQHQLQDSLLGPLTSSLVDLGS
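Homogeneous AlphaScreen proximity assay pairing GST-Six1 with His-tagged Eya2 (added as 5X mix: 250 nM and 500 nM) in 50 mM Tris pH 8.0, 300 mM NaCl, 1 mM TCEP. Glutathione donor and nickel acceptor beads; 1 h, 37 °C, dark.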
PI4K2A inh: qHTS for small molecular inhibitors of PI4K2A | activity change, negative = inhibition, % at 76.9 µM | actives 0.13% (n = 420,000) | AID 1346378, 2018 | purified PI4K2A, ADP-Glo luminescence, 1 h; active compounds read low; in the data active means activity change below about -50%; inconclusive means mostly about -30% to -49%;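 further: -100% = wells without enzyme as full effect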
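In this quantitative HTS, ADP production by PI4K2A was quantified luminescently after 1 h at ambient temperature; 100 microM adenosine served as plate-quality control.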
CtBP-E1A blk: qHTS Assay for Inhibitors of the CtBP/E1A Interaction | CtBP / adenovirus E1A interaction (AlphaScreen) | AlphaScreen GST-E1A/His-CtBP binding, 1536-well; active compounds read low | activity change, % (concentration not given with the values) | actives 0.49% (n = 340,000); in the data active means activity change below about -65%; inconclusive means mostly about -30% to -63%
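In 5 uL wells, 23 nL compound meets equimolar GST-E1A and His-CtBP (5X stock 125 nM each) for 2 h, 37 °C. Beads (5X, 50 ug/mL) then 1 h, 37 °C, dark.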
Eya2 inh: qHTS Assay for Inhibitors of the Phosphatase Activity of Eya2 | recombinant Eya2, OMFP fluorescence dephosphorylation (OMFP is methylfluorescein phosphate) | actives 0.006% (n = 330,000) | Potency, µM (doses to about 76.9 µM), inactives show at the top dose activity, negative = inhibition, most hits filed as inhibitors | AID 488837, 2010; further: potency means the concentration at half of the fitted maximal effect
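Eya2 (0.2 uM) preincubated 10 min at ambient with compound, then OMFP substrate added at 50 uM; 10 min reaction in 50 mM HEPES pH 7.5, 50 mM NaCl, 5 uM MgCl2, 0.05% BSA, 1 mM DTT. Fluorescence read at Ex 485/Em 525 nm.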
RGS4 inhibitor: Inhibitors of Regulator of G Protein Signaling (RGS) 4: qHTS | Transcreener GDP fluorescence polarization, RGS4-accelerated GTP hydrolysis | Potency, µM (titrated, usually from 114 µM), for inactives: at the top dose activity change, negative = inhibition, hits mostly inhibitors | actives 0.039% (n = 390,000) | AID 504845, 2011; further: potency means the concentration at half of the fitted maximal effect; nearly all actives have a fitted effect of over 75% in size
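MLSMR compounds (23 nl, pin-transferred) preincubated 10 min at room temperature with a 500nM (2x) first reagent, then RGS4 at 900nM (2x) plus Transcreener GDP mix added; fluorescence polarization (620/688 nm) read before and after 90 min at 30 °C.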
* = called active by the depositor; i = inactive; ? = inconclusive; · = no result shown; ! = not active in a repeat; [ ] = remark or other dose. An excerpt weighted towards active compounds, which were near 0.72% of everything screened. Unless noted, the call rests on the fitted dose curve; in most records, active means well fitted curve in the direction sought with a large enough effect; inconclusive means small, poorly fitted or top-dose-only effect, or another doubt; inactive means no such curve, though single readings can be large; an effect the other way counts as inactive or inconclusive. Unless noted, on the % scale 0 is the no-effect control and ±100 the full control effect.

SMILES	USP2a block	Six1-Eya2 inh	PI4K2A inh	CtBP-E1A blk	Eya2 inh	RGS4 inhibitor
C=CCN1CC[C@]23CCCC[C@H]2[C@H]1Cc1ccc(O)cc13	·	·	1.1	·	·	·
CCOC(C(=O)OCCN(C)C)(c1ccccc1)c1ccccc1	·	·	3.8	·	·	·
NC(Cc1ccccc1)c1csc(Nc2ccccn2)n1 (stereo unspecified)	·	-86.0*	-4.4	-90.3*	·	·
C[C@]12Cc3cn[nH]c3C[C@@H]1CC[C@@H]1[C@@H]2CC[C@@]2(C)[C@H]1CC[C@]2(C)O	·	·	2.2	·	·	·
NC(Cc1ccc(F)cc1)c1csc(Nc2ccccn2)n1 (stereo unspecified)	·	-85.5*	2.1	-91.2*	·	·
ClCCN1CCCC1	·	·	-4.2	·	·	·
O=C(O)c1cc[c]([Hg][Cl])cc1	-2.1%	-4.5	?	?	-1.1%	6.7µM*!
CCO/N=C(\CC)C1=C(O)CC(c2c(C)cc(C)cc2C)CC1=O (stereo unspecified)	·	·	i	·	·	·
CCOC(=O)C1(c2ccccc2)CCN(CCc2ccc(N)cc2)CC1	·	·	2.2	·	·	·
Cc1cc(/C=C2\C(=O)NC(=O)N(c3ccc(Br)cc3)C2=O)c(C)n1-c1cc(C(=O)O)cc(C(=O)O)c1	-1.1%	-84.4*	-14.9	·	7.0%	-42.6%
Oc1cc2c(cc1O)[C@H]1c3ccccc3CN[C@H]1CC2	·	·	·	·	·	240.0%[56.9 µM]
COc1ccccc1/C=N/N=C(/N)N[N+](=O)[O-]	1.7%	3.7	-1.6	-4.8	6.2%	-13.0%
CC(=NNC(=S)N1CC2CCC(CC2)C1)c1nccs1	·	-89.3*	26.4	-96.5*	·	-36.3%
Cc1cc(C)cc(N2C(=O)NC(=O)/C(=C\c3cccn3-c3ccccc3)C2=O)c1	1.1%	9.4	-27.7	5.6	-0.2%	14.7%
C=CCN1CC[C@]23c4c5ccc(O)c4O[C@@H]2/C(=N/N=C2\CC[C@@]4(O)C6Cc7ccc(O)c8c7[C@@]4(CCN6CC=C)[C@@H]2O8)CC[C@@]3(O)C1C5	·	·	2.2	·	7.7%	?
N.N.N.N.N.N.N.N.N.N.N.N.N.N.O.O.[Ru+4].[Ru+5].[Ru+5]	·	·	?	·	?	18.9µM*
COc1cc2c(cc1O)C[C@H]1NCCc3cc4c(c-2c31)OCO4	1.7%	-65.2*	-13.4	-79.3*	1.6%	7.0%
O=c1[nH]cc(N(CCCl)CCCl)c(=O)[nH]1	·	·	-67.3*	·	·	·
NC(Cc1ccc(F)cc1)c1csc(Nc2cnccn2)n1 (stereo unspecified)	·	-74.4*	-1.2	-83.2*	·	·
Cc1cc(C)cc(N2C(=O)NC(=O)/C(=C\c3cccn3-c3ccc(Cl)cc3)C2=O)c1	-0.7%	-2.7	-50.1*	0.8	-29.5%	-24.2%
N/C(=N\N=C\c1ccc(O)cc1O)N[N+](=O)[O-]	3.6%	-73.5*	-5.9	-83.2*	21.6%	-1.6%[56.9 µM]
CN1C(=O)/C(=C/c2cccn2-c2ccc3ccccc3c2)C(=O)NC1=S	-10.2%	-78.8*	-61.3*	-20.8	-22.4%	?
Cn1c(O)c(C(c2ccncc2)c2c(O)n(C)c(=S)n(C)c2=O)c(=O)n(C)c1=S	4.1%	-68.2*	-10.7	?	2.2%	?
O=C1OC(CCN2CCCCC2)OC1(c1ccccc1)c1ccccc1 (stereo unspecified)	·	·	-3.2	·	·	·
COc1ccc(Cn2c(O)c(/C=N/NC(=O)c3ccccc3)c(=O)[nH]c2=O)cc1	2.4%	?	-4.4	-84.8*	1.4%	?
SMILES	USP2a block	Six1-Eya2 inh	PI4K2A inh	CtBP-E1A blk	Eya2 inh	RGS4 inhibitor
CC[C@H](O)C(C[C@H](C)N(C)C)(c1ccccc1)c1ccccc1	·	·	i	·	·	·
Cn1c(O)c(C(c2ccccn2)c2c(O)n(C)c(=S)n(C)c2=O)c(=O)n(C)c1=S	-2.2%	?	-28.1	-29.3	-8.1%	-16.4%
C=CCC1=C(C)C(OC(=O)C2C(C=C(C)C)C2(C)C)CC1=O (stereo unspecified)	·	·	i	·	·	·
C[C@]12CCC(=O)C=C1CC[C@@H]1[C@H]3CC[C@](C)(O)[C@@]3(C)CC[C@@H]12	·	·	i	·	·	·
CC(C)(N)Cc1ccccc1Cl	·	·	1.3	·	·	·
S=C(S)N1CCCC1	2.4%	-1.1	-6.7	1.9	0.7%	5.32µM*!
NC(=O)CI	·	·	-54.3*	·	-0.9%	18.9µM*
c1ccc2sc(C3(NCC4CC4)CCCCC3)cc2c1	·	·	·	·	·	i
Cc1cc(O)c2c(c1)C(=O)C13C(=C2O)C(=O)[C@H]2[C@@H](O)[C@@H]1[C@H]1[C@H](O)[C@@H]3C(=O)C3=C(O)c4c(O)cc(C)cc4C(=O)C312 (stereo partly specified)	1.4%	-23.1	-75.3*	-19.3	-10.5%	-29.3%
NC(Cc1ccc(Cl)cc1)c1csc(Nc2ccccn2)n1 (stereo unspecified)	·	?	-1.9	-68.2*	·	·
CN1[C@@H]2CC[C@H]1CC(OC(c1ccc(F)cc1)c1ccc(F)cc1)C2 (stereo partly specified)	·	·	·	·	·	409.8%[56.9 µM]
C=C1C(=O)O[C@@H]2C[C@@H](C)[C@@H]3C=CC(=O)[C@@]3(C)[C@@H](O)[C@H]12	9.7%	-4.0	-23.5	-6.3	-11.1%	21.2µM*
COc1ccc(Cn2c(O)c(/C=N/NC(=O)c3ccncc3)c(=O)[nH]c2=O)cc1	2.5%	?	-0.8	?	?	13.5%
CC[N+]1(CC)CCC(OC(=O)C(O)(c2ccccc2)c2ccccc2)C1 (stereo unspecified)	·	·	2.1	·	·	·
C/C=C1/C[C@@H](C)[C@@](C)(O)C(=O)OCC2=CCN3CC[C@@H](OC1=O)[C@@H]23	·	·	·	·	·	-0.4%
O=C(N/N=C/c1c(O)n(Cc2ccc(F)cc2)c(=O)[nH]c1=O)c1ccccc1O	0.0%	-88.1*	1.4	?	-4.3%	-13.7%
CN(N=O)c1ccc(O)c(O)c1	·	·	-57.4*	·	7.4%	5.97µM*

Bioassay records as filed in PubChem.
